Assay results: PubChem BioAssay AID977607 (Broad Institute, 2014)
Screen size: about 1,500 compounds; about 460 (31%) were called active. About 1% were inconclusive and are not listed.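 How the source made its calls: active means curve reaches 40% activation over neutral controls at an AC40 no higher than the top valid tested concentration; inconclusive means no clear call, values can overlap the other calls; inactive means signal moving opposite to the expected increase, and the rest.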 A selection follows. Potency and affinity values are given separately.

Assay: GLuc-reported insulin release enhancers, glucose-stimulated beta cells – cell-based, INS-1E, Gaussia luciferase, luminescence, cherry-pick, set 2, dose response (AID 977607);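 further: 0% = median of the plate neutral control wells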
Details: INS-1E GLuc insulin secretion reporter, 2-3 h, stronger effect = higher value; at 35 µM, 100% = signal doubled over neutral wells unless noted

Max activation, inactive:
Cc1cc(C)nc(NC(N)=NCCc2c[nH]c3ccccc23)n1 -23.4% [at 0.046 µM, 100% = signal doubled over neutral wells], CCN(CC)CCCN=C1N[C@@H](c2ccccc2)C(C(=O)OC)=C(C)N1CC -23.5% [at 3.8 µM, 100% = signal doubled over neutral wells], COc1cc(C(F)(F)F)c(C(=O)NCc2cccc(Cl)c2)cn1 -11.8%, COC(=O)C1=C(C)N(Cc2ccc(C(F)(F)F)cc2)C(=NCC2CC2)NC1c1ccccc1 (stereo not given) -21% [at 3.8 µM, 100% = signal doubled over neutral wells], CCCCN(Cc1nc2ccccc2c(=O)[nH]1)C(=O)c1nn(C)c(=O)c2ccccc12 -30.4% [at 0.0016 µM, 100% = signal doubled over neutral wells], Clc1cc(NC2CCCCC2)ncn1 -22.5% [at 11 µM, 100% = signal doubled over neutral wells], CC(C)c1cc(C(C)C)n2nc(N)nc2n1 24.3%, COCCOC(=O)C1=C(C)NC(=O)N(C(C)=O)C1c1ccc(Cl)cc1 (stereo not given) -26.3% [at 3.8 µM, 100% = signal doubled over neutral wells], NC1=NC(=O)C(Cc2ccc(F)cc2)S1 (stereo not given) -13% [at 0.015 µM, 100% = signal doubled over neutral wells], CCCNC(=O)C1(C)CCN(C(=O)c2cccc(C(F)(F)F)c2)C1 (stereo not given) -15.8% [at 0.135 µM, 100% = signal doubled over neutral wells], O=C(c1ccccc1F)N1CCCC(N2CCN(Cc3ccc4c(c3)OCO4)CC2)C1 (stereo not given) -12.4% [at 0.0016 µM, 100% = signal doubled over neutral wells], CCCCc1nnc2c(N(C)S(=O)(=O)c3ccccc3)nc3ccccc3n12 -17.8% [at 0.015 µM, 100% = signal doubled over neutral wells], Cc1cccc(N2CCN(C(=O)c3cccn4c(=O)c5c(C)c(C)sc5nc34)CC2)c1C -13.3% [at 0.046 µM, 100% = signal doubled over neutral wells], COC(=O)C1CCN(c2cc(Cl)nc(N)n2)CC1 30.9%, NC(=O)c1cc2cc(Cl)ccc2o/c1=N/NC(=O)c1cccs1 -12.9% [at 0.135 µM, 100% = signal doubled over neutral wells], N#CCCN(Cc1ccccc1)C(=O)c1cccs1 -20.9% [at 11 µM, 100% = signal doubled over neutral wells], CCOC(=O)c1cc(CC)sc1NC(=O)COC(=O)c1cnccn1 -18.2% [at 0.005 µM, 100% = signal doubled over neutral wells], CCOc1ncccc1C(=O)NCc1cccc(OC)c1 -19.1% [at 0.0016 µM, 100% = signal doubled over neutral wells], COc1cccc(CNC(=O)c2cccnc2Sc2ccccc2)c1 -18.8% [at 0.0016 µM, 100% = signal doubled over neutral wells], CCOc1ccc(CCNC(=O)COC(=O)c2nccnc2N)cc1OCC 16.3% [at 0.42 µM, 100% = signal doubled over neutral wells], C/C(Cl)=C\Cn1c(N2CCCC2)nc2c1c(=O)[nH]c(=O)n2C -16.5% [at 0.0016 µM, 100% = signal doubled over neutral wells], COc1ccc(NC(=O)Cc2c(SC)c3ccccc3n2Cc2ccccc2)cc1 28.7% [at 1.2 µM, 100% = signal doubled over neutral wells], CCCCC(=O)N(C)c1c(CC)nc2c(OCc3ccc(C(F)(F)F)cc3)cccn12 -15.2%, CCc1nc2c(OCc3ccccc3C(=O)OC)cccn2c1N(C)C(=O)c1ccncc1 -29.4%, C[C@@H]1CN([C@@H](C)CO)C(=O)c2cccc(NC(=O)Nc3ccc(C(F)(F)F)cc3)c2O[C@H]1CN(C)Cc1ccc(Cl)c(Cl)c1 -26.5% [at 11 µM, 100% = signal doubled over neutral wells], C[C@H](CO)N1C[C@H](C)[C@@H](CN(C)C(=O)CC2CC2)Oc2cc(C#CC(C)(C)O)ccc2S1(=O)=O 36.4% [at 0.046 µM, 100% = signal doubled over neutral wells], C[C@H]1CN([C@@H](C)CO)C(=O)c2ccccc2-c2ccccc2CO[C@@H]1CN(C)Cc1ccc(Cl)c(Cl)c1 -38.4% [at 3.8 µM, 100% = signal doubled over neutral wells], COCC(=O)N(C)C[C@H]1Oc2cc(Br)ccc2S(=O)(=O)N([C@H](C)CO)C[C@H]1C -5.77% [at 0.046 µM, 100% = signal doubled over neutral wells], C[C@@H]1CN([C@H](C)CO)C(=O)c2cc(C#CCN(C)C)cnc2O[C@H]1CN(C)S(=O)(=O)c1cn(C)cn1 31.4% [at 0.015 µM, 100% = signal doubled over neutral wells], C[C@@H]1CN([C@H](C)CO)C(=O)c2cc(C#CCc3ccccc3)cnc2O[C@H]1CN(C)C(=O)C1CCC1 25.2% [at 0.015 µM, 100% = signal doubled over neutral wells], C[C@H]1CN([C@@H](C)CO)C(=O)c2ccccc2-c2ccccc2CO[C@@H]1CN(C)Cc1cccc(C(F)(F)F)c1 -39% [at 11 µM, 100% = signal doubled over neutral wells], C[C@@H]1CN([C@H](C)CO)S(=O)(=O)c2ccc(-c3ccc(C#N)cc3)cc2O[C@H]1CN(C)C 15.6% [at 0.046 µM, 100% = signal doubled over neutral wells], COc1ccc(-c2nc3cccc(C)n3c2NCc2ccco2)cc1OC -14.6% [at 1.2 µM, 100% = signal doubled over neutral wells], CN(C)c1ccc(CC(=O)N2CCCCC2c2cc(C(=O)Nc3ccccc3Cl)no2)cc1 (stereo not given) -48.9%, CCCc1c(C)c2ccc(OCC(C)=O)cc2oc1=O -16.6% [at 0.005 µM, 100% = signal doubled over neutral wells], CCOC(=O)N1CCN(S(=O)(=O)c2ccc3c4c(cccc24)C(=O)N3)CC1 37.4% [at 0.42 µM, 100% = signal doubled over neutral wells], C[C@@H]1CN([C@@H](C)CO)C(=O)CCCn2nncc2CO[C@H]1CN(C)Cc1ccccc1 -19.1% [at 0.015 µM, 100% = signal doubled over neutral wells], C[C@H](CO)N1C[C@H](C)[C@@H](CN(C)C(=O)Cc2ccccn2)Oc2cc(C#C[C@@H](C)O)ccc2S1(=O)=O -20.3% [at 0.135 µM, 100% = signal doubled over neutral wells], C[C@@H]1CN([C@H](C)CO)C(=O)Cc2cc(NC(=O)CCCN(C)C)ccc2O[C@H]1CN(C)Cc1ccc(-c2ccccc2)cc1 19.8%, C[C@H]1CN([C@@H](C)CO)C(=O)c2cc(C#CCc3ccccc3)cnc2O[C@@H]1CN(C)C(=O)C1CC1 -42.9%, O=C(Cn1cnc2c(OCc3ccccc3)ncnc21)NCc1ccccn1 17.4% [at 0.135 µM, 100% = signal doubled over neutral wells], Cc1c(C)n(CCCN(C)C)c2ncnc(Nc3ccccc3)c12 -20.1% [at 11 µM, 100% = signal doubled over neutral wells], Cc1ccc(F)cc1NC(=O)c1sc2ncn(CC(=O)N3CCN(c4ccccn4)CC3)c(=O)c2c1C -38%, COc1ccc(/C=N/n2c(-c3n[nH]c4c3CCC4)n[nH]c2=S)cc1OC -27.2% [at 0.0016 µM, 100% = signal doubled over neutral wells], Cc1ccc(/C=N/n2c(-c3cccnc3)n[nH]c2=S)s1 -11.8% [at 1.2 µM, 100% = signal doubled over neutral wells], S=c1[nH]nc(-c2ccccc2)n1/N=C/c1c[nH]c2ccccc12 30.5% [at 0.005 µM, 100% = signal doubled over neutral wells], C=CCN=c1sc(C(=O)OC)cc(=O)n1CC=C 27.6% [at 11 µM, 100% = signal doubled over neutral wells], Cc1ccc(F)cc1-c1nc(NC(C)C)nc2cc(-c3ccccc3)sc12 -27.5% [at 11 µM, 100% = signal doubled over neutral wells], COc1ccc(CCNC(=O)CN2c3cccc4cccc(c34)S2(=O)=O)cc1OC 39.7%, O=C(Nc1cccnc1)/C(N=Nc1cccnc1)=C(\O)c1ccccc1 -11.7% [at 0.42 µM, 100% = signal doubled over neutral wells]
